# Activity calls are given as the source filed them. How the source made its calls: active means hit-call score of the fitted dose curve at least 0.9, where 1 is the maximum; inactive means score below 0.9.
# Tests used:
# [1] = read-out: Tumor necrosis factor receptor superfamily member 6 (Homo sapiens) (UniProt P25445); test: LTEA_HepaRG_FAS: Life Technologies and Expression Analysis (LTEA) Assay for Fas cell surface death receptor (FAS) using HepaRG (AID 2283447); settings: mRNA level, 48 h; actives raise or lower the signal
# Outline: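 FAS transcript level was measured by TaqMan qRT-PCR against three housekeeping genes after 48 h chemical exposure. Cells were HepaRG, 0.5% DMSO vehicle, with a top concentration of 100 uM and half-log dilutions over eight points, in duplicate.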
# [2] = read-out: Fatty acid synthase (Homo sapiens) (UniProt P49327); test: LTEA_HepaRG_FASN: Life Technologies and Expression Analysis (LTEA) Assay for Fatty Acid Synthase (FASN) using HepaRG (AID 2283448); settings: mRNA level, 48 h; actives raise or lower the signal
# Outline: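 Transcript-level assay: HepaRG liver cells are treated for 48 h across an eight-point range topping at 100 uM, and FASN mRNA, normalized to three housekeeping genes, is compared with DMSO controls in both directions.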
# [3] = read-out: Cyclin Dependent Kinase Inhibitor 1A (CDKN1A), CDKN1A (gene 1026); test: LTEA_HepaRG_CDKN1A: Life Technologies and Expression Analysis (LTEA) Assay for Cyclin Dependent Kinase Inhibitor 1A (CDKN1A) using HepaRG (AID 2283450); settings: mRNA level, 48 h; actives raise or lower the signal
# Outline: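 Read-out is CDKN1A mRNA by TaqMan qRT-PCR, normalized to three housekeeping genes and fitted in both directions against the DMSO baseline. Human HepaRG cells were treated 48 h with test chemicals up to 100 uM in half-log steps, 0.5% DMSO.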
# [4] = read-out: catalase (CAT), CAT (gene 847); test: LTEA_HepaRG_CAT: Life Technologies and Expression Analysis (LTEA) Assay for catalase (CAT) using HepaRG (AID 2283452); settings: mRNA level, 48 h; actives raise or lower the signal
# Outline: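 Expression of CAT was quantified by TaqMan qRT-PCR with ACTB/GAPDH/POLR2A normalization after 48 h chemical exposure of HepaRG. Eight-point half-log series, top 100 uM, in 0.5% DMSO; gain or loss fitted against vehicle.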
# [5] = read-out: Cytochrome P450 (CYP1A1), CYP1A1 (gene 1543); test: LTEA_HepaRG_CYP1A1: Life Technologies and Expression Analysis (LTEA) Assay for Cytochrome P450 (CYP1A1) using HepaRG (AID 2283454); settings: mRNA level, 48 h; actives raise or lower the signal
# Outline: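 HepaRG, 48 h post-plating switched to serum-free induction medium; 8-pt conc-response (top 100 uM, half-log, 0.5% DMSO), duplicates, 48 h. Lysis in RLT, TaqMan qRT-PCR for CYP1A1; gain or loss vs DMSO.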
# [6] = read-out: CFLAR gene, CFLAR (gene 8837); test: LTEA_HepaRG_CFLAR: Life Technologies and Expression Analysis (LTEA) Assay for CFLAR gene using HepaRG (AID 2283455); settings: mRNA level, 48 h; actives raise or lower the signal
# Outline: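 HepaRG, 48 h exposure, 8-pt conc-response (100 uM top, half-log), 0.5% DMSO vehicle, duplicates. CFLAR expression by qRT-PCR; ACTB/GAPDH/POLR2A normalization; gain or loss fit vs DMSO baseline.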
# [7] = read-out: Forkhead box O1 (FOXO1), FOXO1 (gene 2308); test: LTEA_HepaRG_FOXO1: Life Technologies and Expression Analysis (LTEA) Assay for Forkhead box O1 (FOXO1) using HepaRG (AID 2283456); settings: mRNA level, 48 h; actives raise or lower the signal
# Outline: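 Readout is FOXO1 transcript level by multiplexed qRT-PCR against three housekeeping genes, curve-fitted in both directions relative to 0.5% DMSO vehicle. Human HepaRG cultures received chemicals for 48 h, up to 100 uM in half-log steps.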
# [8] = read-out: growth arrest and DNA damage 45 (GADD45A), GADD45A (gene 1647); test: LTEA_HepaRG_GADD45A: Life Technologies and Expression Analysis (LTEA) Assay for growth arrest and DNA damage 45 (GADD45A) using HepaRG (AID 2283458); settings: mRNA level, 48 h; actives raise or lower the signal
# Outline: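 Human HepaRG liver cells are treated in duplicate for 48 h with chemicals in 0.5% DMSO, highest concentration 100 uM. Expression is read by qRT-PCR and analyzed in both directions against vehicle.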
# [9] = read-out: Forkhead box O3 (FOXO3), FOXO3 (gene 2309); test: LTEA_HepaRG_FOXO3: Life Technologies and Expression Analysis (LTEA) Assay for Forkhead box O3 (FOXO3) using HepaRG (AID 2283459); settings: mRNA level, 48 h; actives raise or lower the signal
# Outline: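 HepaRG, 48 h post-dose; 8 conc., half-log from 100 uM, 0.5% DMSO, duplicates; serum-free induction medium. Readout: FOXO3 mRNA, TaqMan qRT-PCR, housekeeping-normalized. Bidirectional curve fit vs DMSO baseline.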
# [10] = read-out: ABC Transporter (ABCB1), ABCB1 (gene 5243); test: LTEA_HepaRG_ABCB1: Life Technologies and Expression Analysis (LTEA) Assay for ABC Transporter (ABCB1) using HepaRG (AID 2283460); settings: mRNA level, 48 h; actives raise or lower the signal
# Outline: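 Expression of ABCB1 was quantified by qRT-PCR against three housekeeping genes after human HepaRG cultures received test chemicals for 48 hours. Concentrations spanned eight half-log steps topping at 100 uM in 0.5% DMSO; gain or loss of signal was fitted relative to vehicle.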
# [11] = read-out: growth arrest and DNA damage 45 (GADD45B), GADD45B (gene 4616); test: LTEA_HepaRG_GADD45B: Life Technologies and Expression Analysis (LTEA) Assay for growth arrest and DNA damage 45 (GADD45B) using HepaRG (AID 2283461); settings: mRNA level, 48 h; actives raise or lower the signal
# Outline: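 HepaRG, ~100,000 cells/well, 48 h plating; serum-free induction medium; cpd 100 uM top, half-log x8, 0.5% DMSO, duplicate, 48 h; lysis in RLT, RNA isolation, qRT-PCR; norm ACTB/GAPDH/POLR2A; bidirectional fit vs DMSO.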
# [12] = read-out: ABC Transporter (ABCB11), ABCB11 (gene 8647); test: LTEA_HepaRG_ABCB11: Life Technologies and Expression Analysis (LTEA) Assay for ABC Transporter (ABCB11) using HepaRG (AID 2283463); settings: mRNA level, 48 h; actives raise or lower the signal
# Outline: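 ABCB11 transcript levels are read by Fluidigm TaqMan qRT-PCR after 48 h chemical treatment of human HepaRG cells. Concentrations span 100 uM downward in half-log steps with 0.5% DMSO; gain or loss is fitted against DMSO controls.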
# [13] = read-out: ABC Transporter (ABCC2), ABCC2 (gene 1244); test: LTEA_HepaRG_ABCC2: Life Technologies and Expression Analysis (LTEA) Assay for ABC Transporter (ABCC2) using HepaRG (AID 2283464); settings: mRNA level, 48 h; actives raise or lower the signal
# Outline: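 HepaRG, 48 h post-plating; serum-free induction medium; cpd 8-pt, 100 uM top, half-log, 0.5% DMSO, duplicate, 48 h. Readout: ABCC2 mRNA by qRT-PCR, norm. ACTB/GAPDH/POLR2A. Bidirectional fit vs DMSO baseline.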
# [14] = read-out: Broad substrate specificity ATP-binding cassette transporter ABCG2 (Homo sapiens) (UniProt Q9UNQ0); test: LTEA_HepaRG_ABCG2: Life Technologies and Expression Analysis (LTEA) Assay for ABC Transporter (ABCG2) using HepaRG (AID 2283465); settings: mRNA level, 48 h; actives raise or lower the signal
# Outline: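 Read-out is ABCG2 mRNA induction or loss quantified by qRT-PCR after 48 h chemical treatment of human HepaRG cells, normalized to three housekeeping genes. Concentrations reached 100 uM top in half-log steps; fitting was bidirectional against 0.5% DMSO.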
# [15] = read-out: ATP-citrate lyase (ACLY), ACLY (gene 47); test: LTEA_HepaRG_ACLY: Life Technologies and Expression Analysis (LTEA) Assay for ATP-citrate lyase (ACLY) using HepaRG (AID 2283466); settings: mRNA level, 48 h; actives raise or lower the signal
# Outline: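 HepaRG, 48 h exposure, 8-pt half-log dilutions (top 100 uM), 0.5% DMSO. Readout: ACLY mRNA, TaqMan qRT-PCR, housekeeping-normalized (ACTB/GAPDH/POLR2A). Bidirectional curve fit vs DMSO.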
# [16] = read-out: Cyclin D2 (CCND2), CCND2 (gene 894); test: LTEA_HepaRG_CCND2: Life Technologies and Expression Analysis (LTEA) Assay for Cyclin D2 (CCND2) using HepaRG (AID 2283449); settings: mRNA level, 48 h; actives raise or lower the signal
# Outline: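 Read-out is CCND2 mRNA level measured by qRT-PCR in human HepaRG liver cells and normalised to three housekeeping genes. Chemicals were applied for 48 h at up to 100 uM, with gain or loss fitted relative to 0.5% DMSO.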
# [17] = read-out: flavin-containing dimethylaniline monooxygenases 3 (FMO3), FMO3 (gene 2328); test: LTEA_HepaRG_FMO3: Life Technologies and Expression Analysis (LTEA) Assay for flavin-containing dimethylaniline monooxygenases 3 (FMO3) using HepaRG (AID 2283453); settings: mRNA level, 48 h; actives raise or lower the signal
# Outline: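 HepaRG, 48 h exposure, 8-pt half-log series from 100 uM, 0.5% DMSO vehicle, duplicates; FMO3 transcript by Fluidigm TaqMan qRT-PCR, housekeeping-normalized; gain/loss fit vs DMSO.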
# [18] = CEETOX_H295R_TESTO: CeeTox H295R High-throughput Steroidogenesis Assay for Testosterone (TESTO) (AID 2283457); settings: actives raise or lower the signal
# Outline: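 H295R, passage ≤10, 48 h dosing; media extracted with MTBE → HPLC-MS/MS for testosterone; 7-pt standard curve sets LLOQ/ULOQ; bidirectional fit vs DMSO; MTT viability same wells.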
# [19] = read-out: ABC Transporter (ABCC3), ABCC3 (gene 8714); test: LTEA_HepaRG_ABCC3: Life Technologies and Expression Analysis (LTEA) Assay for ABC Transporter (ABCC3) using HepaRG (AID 2283462); settings: mRNA level, 48 h; actives raise or lower the signal
# Outline: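 Human HepaRG, 48 h dosing, 8-pt half-log series from 100 uM, 0.5% DMSO vehicle, duplicates. ABCC3 mRNA by TaqMan qRT-PCR, housekeeping-normalized; bidirectional curve fit vs DMSO.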
# Chain of Fatty acid synthase (Homo sapiens) (P49327 whole entry, looked up): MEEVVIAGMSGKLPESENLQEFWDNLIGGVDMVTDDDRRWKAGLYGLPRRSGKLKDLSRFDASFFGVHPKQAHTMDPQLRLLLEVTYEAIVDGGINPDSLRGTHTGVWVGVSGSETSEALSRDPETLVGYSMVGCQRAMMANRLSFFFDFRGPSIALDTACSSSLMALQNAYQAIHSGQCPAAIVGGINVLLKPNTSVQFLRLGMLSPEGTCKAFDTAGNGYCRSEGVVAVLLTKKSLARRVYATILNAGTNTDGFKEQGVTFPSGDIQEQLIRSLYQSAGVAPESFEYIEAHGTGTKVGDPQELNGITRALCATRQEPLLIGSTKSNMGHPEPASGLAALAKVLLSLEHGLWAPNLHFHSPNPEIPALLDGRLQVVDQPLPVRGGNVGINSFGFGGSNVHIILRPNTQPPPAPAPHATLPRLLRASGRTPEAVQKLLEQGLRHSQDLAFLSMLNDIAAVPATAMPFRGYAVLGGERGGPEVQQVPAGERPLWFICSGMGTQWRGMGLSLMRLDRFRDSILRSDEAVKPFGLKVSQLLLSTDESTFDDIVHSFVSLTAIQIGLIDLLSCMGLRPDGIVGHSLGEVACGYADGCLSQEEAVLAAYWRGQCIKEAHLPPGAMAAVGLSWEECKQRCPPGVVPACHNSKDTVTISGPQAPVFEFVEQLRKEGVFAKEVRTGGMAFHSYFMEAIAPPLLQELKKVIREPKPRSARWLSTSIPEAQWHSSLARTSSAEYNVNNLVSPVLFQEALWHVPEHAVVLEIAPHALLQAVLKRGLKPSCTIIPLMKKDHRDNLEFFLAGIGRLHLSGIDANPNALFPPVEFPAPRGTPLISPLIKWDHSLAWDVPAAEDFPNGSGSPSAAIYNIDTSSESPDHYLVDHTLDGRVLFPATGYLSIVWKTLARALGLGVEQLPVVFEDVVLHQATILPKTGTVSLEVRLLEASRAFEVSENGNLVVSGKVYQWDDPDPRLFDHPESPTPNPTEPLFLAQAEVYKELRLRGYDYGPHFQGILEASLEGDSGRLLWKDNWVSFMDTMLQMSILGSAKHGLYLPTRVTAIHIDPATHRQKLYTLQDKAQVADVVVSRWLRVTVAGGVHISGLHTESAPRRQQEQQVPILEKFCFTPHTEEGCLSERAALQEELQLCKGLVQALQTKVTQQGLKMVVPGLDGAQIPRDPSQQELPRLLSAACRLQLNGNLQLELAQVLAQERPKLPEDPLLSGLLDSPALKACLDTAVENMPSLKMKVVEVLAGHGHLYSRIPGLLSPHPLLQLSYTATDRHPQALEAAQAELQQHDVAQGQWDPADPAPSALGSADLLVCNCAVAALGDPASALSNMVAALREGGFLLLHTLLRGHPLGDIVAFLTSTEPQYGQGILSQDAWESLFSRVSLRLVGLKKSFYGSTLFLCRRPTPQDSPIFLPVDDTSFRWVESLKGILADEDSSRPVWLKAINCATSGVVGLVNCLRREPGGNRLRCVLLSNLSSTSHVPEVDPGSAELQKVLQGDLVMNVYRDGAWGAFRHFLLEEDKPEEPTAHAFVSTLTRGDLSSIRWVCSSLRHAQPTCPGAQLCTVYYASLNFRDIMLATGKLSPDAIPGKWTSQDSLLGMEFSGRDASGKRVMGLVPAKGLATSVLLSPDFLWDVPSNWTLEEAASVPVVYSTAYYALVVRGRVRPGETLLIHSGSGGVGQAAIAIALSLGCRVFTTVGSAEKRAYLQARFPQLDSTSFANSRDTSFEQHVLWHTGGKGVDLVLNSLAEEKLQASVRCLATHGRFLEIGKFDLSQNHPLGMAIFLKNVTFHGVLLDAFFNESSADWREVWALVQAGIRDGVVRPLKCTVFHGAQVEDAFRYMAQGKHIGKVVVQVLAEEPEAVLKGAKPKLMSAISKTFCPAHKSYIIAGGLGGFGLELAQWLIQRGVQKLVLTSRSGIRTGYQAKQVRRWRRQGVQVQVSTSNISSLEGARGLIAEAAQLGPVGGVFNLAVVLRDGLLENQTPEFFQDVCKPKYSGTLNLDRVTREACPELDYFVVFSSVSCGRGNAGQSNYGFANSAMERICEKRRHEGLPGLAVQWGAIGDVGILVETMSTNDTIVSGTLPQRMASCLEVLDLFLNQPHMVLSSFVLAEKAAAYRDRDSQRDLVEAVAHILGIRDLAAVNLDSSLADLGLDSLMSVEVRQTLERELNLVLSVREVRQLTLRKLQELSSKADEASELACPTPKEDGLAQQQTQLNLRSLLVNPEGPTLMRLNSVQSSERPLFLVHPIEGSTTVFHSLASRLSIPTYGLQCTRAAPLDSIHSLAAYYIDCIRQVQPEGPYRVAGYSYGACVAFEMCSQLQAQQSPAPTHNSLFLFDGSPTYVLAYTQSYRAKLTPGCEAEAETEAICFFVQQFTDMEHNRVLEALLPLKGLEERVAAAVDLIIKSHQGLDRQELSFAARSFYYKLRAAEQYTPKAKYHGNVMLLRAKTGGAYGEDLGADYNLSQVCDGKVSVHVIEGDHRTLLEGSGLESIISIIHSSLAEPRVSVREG
# Chain of Broad substrate specificity ATP-binding cassette transporter ABCG2 (Homo sapiens) (Q9UNQ0 whole entry, looked up): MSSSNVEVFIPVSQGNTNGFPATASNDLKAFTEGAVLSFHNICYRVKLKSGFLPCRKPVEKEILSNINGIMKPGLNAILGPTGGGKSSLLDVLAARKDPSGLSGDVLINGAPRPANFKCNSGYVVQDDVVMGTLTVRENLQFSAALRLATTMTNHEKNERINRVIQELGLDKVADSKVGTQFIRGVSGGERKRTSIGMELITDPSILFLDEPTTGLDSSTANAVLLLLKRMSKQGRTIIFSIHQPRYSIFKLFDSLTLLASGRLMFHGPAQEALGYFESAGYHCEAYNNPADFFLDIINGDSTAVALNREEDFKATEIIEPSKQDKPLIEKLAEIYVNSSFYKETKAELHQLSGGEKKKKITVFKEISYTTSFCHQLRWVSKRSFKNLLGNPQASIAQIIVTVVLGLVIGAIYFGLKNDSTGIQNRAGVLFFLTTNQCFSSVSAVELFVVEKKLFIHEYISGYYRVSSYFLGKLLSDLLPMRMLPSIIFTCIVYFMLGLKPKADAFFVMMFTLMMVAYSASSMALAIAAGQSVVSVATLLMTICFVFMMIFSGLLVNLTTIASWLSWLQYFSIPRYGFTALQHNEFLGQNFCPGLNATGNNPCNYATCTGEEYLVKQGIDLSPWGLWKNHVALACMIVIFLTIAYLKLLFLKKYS
smiles,measurement,setting,value
O=c1[nH]cc(F)c(=O)[nH]1,AC50,[1],31300 nM (active)
same,outcome,[2],inactive
same,AC50,[3],35500 nM (active)
same,AC50,[4],30700 nM (active)
same,outcome,[5],inactive
same,outcome,[6],inactive
same,outcome,[7],inactive
same,outcome,[8],inactive
same,outcome,[9],inactive
same,outcome,[10],inactive
same,outcome,[11],inactive
same,AC50,[12],64000 nM (active)
same,outcome,[13],inactive
same,outcome,[14],inactive
same,outcome,[15],inactive
COCCOCCOC,AC50,[1],382 nM (active)
same,outcome,[2],inactive
same,outcome,[16],inactive
same,outcome,[3],inactive
same,outcome,[4],inactive
same,AC50,[5],1220 nM (active)
same,AC50,[6],253 nM (active)
same,AC50,[7],2220 nM (active)
same,AC50,[8],998 nM (active)
same,AC50,[9],9920 nM (active)
same,AC50,[10],2830 nM (active)
same,outcome,[11],inactive
same,AC50,[12],922 nM (active)
same,outcome,[13],inactive
same,AC50,[14],1370 nM (active)
same,outcome,[15],inactive
Cc1cc(NC(=O)C(=O)O)cc(C)c1Oc1ccc(O)c2c1CCC2,outcome,[1],inactive
same,outcome,[2],inactive
same,outcome,[3],inactive
same,AC50,[4],303 nM (active)
same,outcome,[17],inactive
same,AC50,[5],2.6 nM (active)
same,outcome,[6],inactive
same,outcome,[7],inactive
same,outcome,[18],inactive
same,outcome,[8],inactive
same,outcome,[9],inactive
same,outcome,[10],inactive
same,outcome,[11],inactive
same,outcome,[19],inactive
same,AC50,[12],7.78 nM (active)
same,outcome,[13],inactive
same,outcome,[15],inactive
O=[N+]([O-])C(CO)(CO)CO,outcome,[1],inactive
same,outcome,[2],inactive
same,outcome,[16],inactive
same,outcome,[3],inactive
same,outcome,[4],inactive
same,AC50,[5],25300 nM (active)
same,outcome,[6],inactive
same,outcome,[7],inactive
same,outcome,[10],inactive
same,outcome,[11],inactive
same,outcome,[12],inactive
same,outcome,[13],inactive
